DRD3 agonist: agonists of human D3 dopamine receptor; D3R DiscoveRx beta-arrestin cells, luminescence, 90 min; max activation, %; hit rate 0.58% among 410,000; in the data active = max activation above about 30%
Target sequence (P35462 whole entry, looked up): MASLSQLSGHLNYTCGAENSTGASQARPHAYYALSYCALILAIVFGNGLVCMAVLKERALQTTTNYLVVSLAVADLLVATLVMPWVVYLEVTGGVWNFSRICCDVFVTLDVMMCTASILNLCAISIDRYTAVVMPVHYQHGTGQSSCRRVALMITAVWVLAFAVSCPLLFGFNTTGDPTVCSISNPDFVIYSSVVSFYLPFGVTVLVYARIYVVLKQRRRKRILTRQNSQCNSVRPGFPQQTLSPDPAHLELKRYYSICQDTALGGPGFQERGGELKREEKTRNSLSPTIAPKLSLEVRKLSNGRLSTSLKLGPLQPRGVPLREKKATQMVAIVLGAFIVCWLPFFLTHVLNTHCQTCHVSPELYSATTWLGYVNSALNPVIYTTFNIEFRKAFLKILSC
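Cells at 1500/well, incubated overnight, then treated with pinned compounds (dopamine as control) for 90 min at 37 degrees C. DiscoveRx reagent added for 30 - 60 minutes at room temperature; luminescence read.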
KB-3-1 cytotox: kills parental KB-3-1 adenocarcinoma cells | hit rate 1.4% among 400,000 | AID 1347075 | KB-3-1 viability, CellTiter-Glo ATP luminescence, 72 h | Potency, µM (top dose mostly 46.1 µM), most hits filed as cytotoxic; note: nearly all actives have a fitted effect of over 60% in size
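Multi-concentration cytotoxicity screen in KB-3-1 cells grown in DMEM lacking phenol red with 10% FBS. After 72 h at 37 °C with compound, ATP-dependent luminescence was recorded.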
KB-V1 cytotox: kills drug-selected multidrug resistant KB-V1 cells | KB-V1 MDR cells viability, CellTiter-Glo, 72 h | Potency, µM (series often up to 46.1 µM), actives largely listed as cytotoxic | hit rate 3.4% among 400,000 | AID 1347076; note: nearly all actives have a fitted effect of over 60% in size
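Following 72 h at 37 degrees C with compound, KB-V1 cell viability was read by CellTiter-Glo luminescence, medium being phenol-red-free DMEM plus 10% FBS; concentration-response parameters came from normalized, curve-fitted qHTS data.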
SW480 rereplic: induces DNA re-replication in SW480 colon adenocarcinoma cells; hit rate 1.8% among 340,000; SW480 DNA re-replication, Hoechst DNA content imaging, 48 h; Potency, µM (series often up to 46.1 µM), usual class: activators; AID 624297; note: nearly all actives have a fitted effect of over 55% in size
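DNA re-replication was detected as more nuclei of elevated Hoechst intensity after 48 hr exposure to compound (23 nL pinned per well of 250 cells).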
MCF10A rerep: inducers of DNA re-replication in MCF 10A breast cells. MCF 10A DNA re-replication, Hoechst nuclear intensity, 48 h. Potency, µM (doses to about 46.1 µM), hits mostly activators. hit rate 2.9% among 350,000; note: nearly all actives have a fitted effect of over 50% in size
DRD3 antagonist: D3 dopamine receptor (human) antagonism; P35462; D3R cells, DiscoveRx beta-arrestin luminescence, antagonist mode; active compounds read low; max response, negative = inhibition, %; hit rate 2.5% among 360,000; in the data active = max response below about -50%; inconclusive = no clear call, values can overlap the other calls
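Cells expressing the human receptor were seeded at 1500 cells/well, incubated overnight at 37 degrees C in 5% CO2, then exposed to library compounds with dopamine controls for 90 minutes at 37 degrees C before luminescent detection.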
Of the large screens only hits and unclear results are named; the others gave an inactive call; ! = a repeat was not active. Compounds with a hit are over-represented: about 8.9% of the library has one in this group of screens. Unless noted, calls come from the whole dose curve; as a rule, active = well fitted curve in the direction sought with a large enough effect; inconclusive = small, poorly fitted or top-dose-only effect, or another doubt; inactive = no such curve, though single readings can be large; an effect the other way counts as inactive or inconclusive.

Cc1ccc2oc(-c3cccc(NC(=O)COc4ccc(Cl)cc4C)c3C)nc2c1	KB-V1 cytotox inconclusive (no result: DRD3 agonist, SW480 rereplic, MCF10A rerep, DRD3 antagonist)
CCN(CC)S(=O)(=O)c1ccc(C)c(NC(=O)CSc2nc3ccccc3[nH]2)c1	KB-V1 cytotox inconclusive (no result: SW480 rereplic)
O=C1C2Sc3[nH]c(=O)sc3C(c3ccccc3)C2C(=O)N1c1ccccc1 (centres undefined)	DRD3 antagonist -66.3
c1cncc(-c2nnc(-c3ccco3)o2)c1	DRD3 antagonist -107.8
CCCOC(=O)c1c(-c2ccccc2)c(-c2ccccc2)nn(C)c1=O	none (no result: KB-3-1 cytotox, KB-V1 cytotox, SW480 rereplic, MCF10A rerep, DRD3 antagonist)
O=C1NC(=S)/C(=C\c2ccc(-c3ccccc3Cl)o2)S1	KB-3-1 cytotox inconclusive, MCF10A rerep 6.5µM
CC(=O)N1CCN(c2ccc(NCc3ccc(Br)o3)cc2)CC1	none (no result: DRD3 agonist, DRD3 antagonist)
O=S(=O)(c1ccccc1)c1cnc(-c2cccnc2)nc1-c1ccccc1	KB-V1 cytotox 8.2µM
COC(=O)c1c(C(=O)OC)c(-c2ccc(C)cc2)n2c1CCC2	KB-V1 cytotox 15µM
CS(=O)(=O)Nc1ccccc1C(=O)OCc1cc(=O)n2nc(C3CCCCC3)sc2n1	none (no result: KB-3-1 cytotox, KB-V1 cytotox, SW480 rereplic, MCF10A rerep, DRD3 antagonist)
Cc1ccc(-n2nc(C(=O)N3CCN(c4cc(Cl)ccc4C)CC3)c(=O)n(C)c2=O)cc1	none (no result: SW480 rereplic, MCF10A rerep, DRD3 antagonist)
O=C(Nc1ccc(F)c(F)c1)c1cc(S(=O)(=O)N2CCN(c3ccccn3)CC2)ccc1F	KB-V1 cytotox 10µM
CC(O)c1nc2ccccc2n1C/C=C/c1ccccc1 (centres undefined)	KB-V1 cytotox 15µM
CCCCCCOc1ccc(NC(=O)CC2C(=O)N(CC)C(=S)N2Cc2ccco2)cc1 (centres undefined)	KB-3-1 cytotox inconclusive, SW480 rereplic inconclusive, MCF10A rerep 18µM
COc1ccc(CCn2c(=N)c(C(=O)NCC3CCCO3)cc3c(=O)n4ccccc4nc32)cc1 (centres undefined)	KB-V1 cytotox inconclusive
O=C(O)CCN1CC2([N+](=O)[O-])CC=C(OCCO)C([N+](=O)[O-])(C1)C2 (centres undefined)	SW480 rereplic 3.7µM
COc1ccc(N(CC(=O)NC2CCCCC2)S(=O)(=O)c2cccs2)cc1	none
Nc1nc(N)c2sc3nc4c(cc3c2n1)CCC4	KB-V1 cytotox 21µM
N#Cc1cc2c(nc1SCc1ccc(Cl)cc1)CCCC2	DRD3 antagonist -64.4
CN1CCC(CN2c3ccccc3Sc3ccccc32)C1 (centres undefined)	none (no result: KB-3-1 cytotox, KB-V1 cytotox, SW480 rereplic, MCF10A rerep, DRD3 antagonist)
COc1ccc(C(C#N)N2N=C(C)CC2c2ccccc2)cc1 (centres undefined)	none
O=C(c1ccco1)N(Cc1ccc(Cl)cc1)C1CCS(=O)(=O)C1 (centres undefined)	DRD3 agonist 38.1, KB-V1 cytotox inconclusive, MCF10A rerep inconclusive
Cc1ccc(-c2nnc(Nc3ccc(Br)cc3)c3ccccc23)cc1S(=O)(=O)N1CCOCC1	none (no result: SW480 rereplic, MCF10A rerep, DRD3 antagonist)
CCOC(=O)N1CCN(C/C(C)=C/c2ccccc2)CC1	KB-V1 cytotox 15µM, DRD3 antagonist inconclusive
O=C(CC1(O)C(=O)N(CCc2ccccc2)c2ccc(Br)cc21)c1ccccc1O (centres undefined)	none (no result: KB-3-1 cytotox, KB-V1 cytotox, SW480 rereplic, MCF10A rerep, DRD3 antagonist)
Cc1ccc(C(=O)O/N=C\c2ccc(N3CCCCC3)c([N+](=O)[O-])c2)cc1	KB-3-1 cytotox inconclusive, KB-V1 cytotox 7.3µM
CCOc1ccc(CCNC(=O)Cn2nnc(-c3ccc(OC)c(OC)c3)n2)cc1OCC	none (no result: SW480 rereplic, MCF10A rerep, DRD3 antagonist)
CC(=O)Nc1ccc(NC(=O)CCS(=O)(=O)c2ccc3c(c2)CC(=O)N3C)cc1	KB-V1 cytotox inconclusive (no result: SW480 rereplic, MCF10A rerep, DRD3 antagonist)
CC(=O)/C(C#N)=C1\NC(=O)C(Cc2ccccc2C)S1 (centres undefined)	KB-3-1 cytotox inconclusive, KB-V1 cytotox 5.8µM
CCOC(=O)CSc1nc2c(sc(=S)n2-c2ccc(CC)cc2)c(=O)[nH]1	none
O=C1CCC(c2ccc3c(c2)CCC3)=NN1	KB-3-1 cytotox 1.2µM
CCCCOC(=O)c1ccc(NC(=O)c2ccoc2C)cc1	KB-V1 cytotox 10µM, MCF10A rerep inconclusive
COc1ccccc1CCNC(=O)C(=O)NCC1OCCN1S(=O)(=O)c1ccc(Br)cc1 (centres undefined)	MCF10A rerep inconclusive
COc1ccc(O[C@@H]2O[C@H](COC(C)=O)[C@@H](OC(C)=O)[C@H](OC(C)=O)[C@H]2NC(C)=O)cc1	none
Cc1ccc(C)c(NC(=O)c2cnn(-c3cccc(F)c3)c2C2CCN(C(=O)OC(C)(C)C)CC2)c1	none (no result: SW480 rereplic, MCF10A rerep, DRD3 antagonist)
COc1ccccc1CNc1nc(=S)[nH]c2cc(OC)c(OC)cc12	SW480 rereplic 3.3µM
COC(=O)CNC(=O)C1CCCN1C(=O)CNC(=O)OCc1ccccc1 (centres undefined)	none
O=C(COCc1cc(-c2ccco2)on1)Nc1cccc(O)c1	KB-V1 cytotox inconclusive (no result: SW480 rereplic, MCF10A rerep, DRD3 antagonist)
Cc1ccccc1OCC(O)CN1CCN(C)CC1 (centres undefined)	none
C=CS(=O)(=O)c1c2cc(OC)ccc2nc2ccc(OC)cc12	KB-3-1 cytotox inconclusive, KB-V1 cytotox 21µM, SW480 rereplic 21µM, MCF10A rerep inconclusive, DRD3 antagonist -83
COc1ccc(/C=N/NC(=O)CCn2cnc(-c3ccccc3)c2-c2ccccc2)cc1	KB-3-1 cytotox 5.2µM, SW480 rereplic 3.3µM, MCF10A rerep 1.6µM
CCOc1ccccc1CNS(=O)(=O)c1cc2c(cc1C)NC(=O)CO2	none (no result: SW480 rereplic, MCF10A rerep, DRD3 antagonist)
CC(=O)N1CCc2cc(C(=O)CN3CCN(c4cccc(Cl)c4)CC3)ccc21	DRD3 antagonist -50
CN(CC(=O)Nc1ccccc1Cl)C(=O)CSc1nc2ccccc2s1	KB-V1 cytotox 16µM
c1ccc(-c2nnc3nc(N4CCCCC4)nc(N4CCCCC4)n23)cc1	KB-3-1 cytotox inconclusive, KB-V1 cytotox 18.4µM
CCOC(=O)c1sc(NC(=O)CSc2nc3c(cc2C#N)CCCCC3)c(C#N)c1C	SW480 rereplic inconclusive, MCF10A rerep inconclusive
NC(=S)NN=Cc1nccc2c(N)cccc12	KB-3-1 cytotox inconclusive (no result: SW480 rereplic, MCF10A rerep)
C[C@@H](NC(=O)c1nc[nH]c1C(=O)NCCCCCNC(=O)OC(C)(C)C)c1ccccc1	KB-V1 cytotox inconclusive
Cn1c(SCc2ccccc2C#N)nnc1-c1ccncc1	none

Screening data (PubChem)
